From PubChem BioAssay
FMDV antiviral = antivirals against foot and mouth disease virus. FMDV antiviral cell-based qHTS. Potency, µM (doses to about 57.9 µM), without a hit: at the top dose activity change, negative = inhibition, hits mostly inhibitors. actives 1.2% (n = 410,000); calls by dose curve; tested in HEK293T cells; further: read-out not given here; potency means the concentration at half of the fitted maximal effect; nearly all actives have a fitted effect of over 45% in size
HCMV antiviral = inhibitors of human cytomegalovirus. actives 4.5% (n = 410,000). AID 1259415. HFF cells, HCMV-luciferase reporter, 72 h; hits give low values. activity change, negative = inhibition, % at 57.5 µM; in the data active means activity change below about -60%; inconclusive means no clear call, values can overlap the other calls; inactive means above about -39%
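HFF cells seeded 16 h at 37C, treated with compounds, infected with luciferase-reporter HCMV at MOI 1 PFU/cell; luciferase read at 72 h post infection, normalized to buffer-only and Salinomycin controls.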
FBPA Giardia inh = Giardia lamblia aldolase inhibition; purified Giardia FBPA; Potency, µM (doses to about 59.6 µM), for the others: at the highest dose activity, negative = inhibition, most hits filed as inhibitors; actives 0.71% (n = 290,000); further: potency means the concentration at half of the fitted maximal effect; nearly all actives have a fitted effect of over 55% in size
Target sequence (A8B2U2 whole entry, looked up): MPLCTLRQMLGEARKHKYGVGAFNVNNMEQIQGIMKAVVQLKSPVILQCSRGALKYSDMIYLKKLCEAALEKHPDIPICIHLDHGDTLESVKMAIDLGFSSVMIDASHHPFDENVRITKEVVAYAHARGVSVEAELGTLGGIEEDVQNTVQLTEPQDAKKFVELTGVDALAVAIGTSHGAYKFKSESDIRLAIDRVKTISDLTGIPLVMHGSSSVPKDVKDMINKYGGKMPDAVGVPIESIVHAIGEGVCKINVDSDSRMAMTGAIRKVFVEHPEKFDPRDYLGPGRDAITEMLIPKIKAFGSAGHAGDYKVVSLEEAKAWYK
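Giardia FBPA (40 nM reagent) was preincubated 10 min at RT with compound (up to 57.5 uM final), then substrate plus GAPDH/TPI/NAD/arsenate coupling system with diaphorase/resazurin was added; resorufin fluorescence (525/598 nm) was read after 20 min.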
Sm TGR block = inhibitors of Schistosoma mansoni thioredoxin glutathione reductase. Q962Y6. Potency, µM (doses to about 114 µM), without a hit: at the top dose activity change, negative = inhibition, actives largely listed as inhibitors. actives 3% (n = 360,000). purified TGR, DTNB reduction, TNB absorbance 405 nm; further: potency means the concentration at half of the fitted maximal effect; nearly all actives have a fitted effect of over 60% in size
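First, TGR (20 nM dispensed) and NADPH were mixed with compound. Second, a 15 min room-temperature incubation followed. Third, further NADPH and then DTNB were added to start the reaction. Finally, TNB absorbance was monitored kinetically.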
RE007 growth inh = less growth of the S. pombe RE007 Vpr strain; S. pombe RE007 Vpr strain, BacTiter-Glo ATP luminescence, 24 h; Potency, µM (series often up to 92.2 µM), for the others: at the highest dose activity change, negative = less growth, actives largely listed as inhibitors; actives 0.21% (n = 360,000); AID 651644; active means well fitted falling curve with a large enough effect; inconclusive means small, poorly fitted or top-dose-only effect; inactive means no such curve, though single readings can be large or run the other way; further: potency means the concentration at half of the fitted maximal effect; nearly all actives have a fitted effect of over 50% in size
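Fission yeast strain RE007, carrying one chromosomally integrated HIV-1 vpr copy, was seeded at OD 0.01 in PMG+AL medium with 23 nL pinned compound. After 24 h at 30 °C and 99% humidity, viability was read by BacTiter-Glo luminescence.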
Tb PYK inh = T. brucei pyruvate kinase inhibition; actives 0.12% (n = 410,000); Potency, µM (doses to about 76.8 µM), without a hit: top-dose activity, negative = inhibition, most hits filed as inhibitors; TbPYK enzyme, Kinase-Glo Plus ATP luminescence, 45 min; AID 624173; Q57TT1; further: potency means the concentration at half of the fitted maximal effect; nearly all actives have a fitted effect of over 50% in size
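Screened from lowest to highest concentration, compounds were pinned into TbPYK/substrate mixtures, and ADP (130 uM final) was added. Plates sat at room temperature for 45 min prior to Kinase-Glo Plus detection by luminescence.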
* marks the source's active call; other numbers are inactive results; ? = inconclusive; nt = not tested or not shown; ! = a repeat was not active. In the library only some 7.7% were active in any assay of this set; here they are far more common. Unless noted, the call rests on the fitted dose curve; in most records, active means well fitted curve in the direction sought with a large enough effect; inconclusive means small, poorly fitted or top-dose-only effect, or another doubt; inactive means no such curve, though single readings can be large; an effect the other way counts as inactive or inconclusive. On the % scale 0 is the no-effect control and ±100 the full control effect.

SMILES	FMDV antiviral	HCMV antiviral	FBPA Giardia inh	Sm TGR block	RE007 growth inh	Tb PYK inh
O=C(N/N=C(\c1ccccc1)c1ccccn1)c1ccccc1Cl	?	-114*	20%	-1%	30%	1%
COc1ccc(CCCc2n[nH]c(=S)o2)cc1	-1%	5	-13%	0%	13%	?
CCOc1cc(C(c2c(C)[nH][nH]c2=O)c2c(C)[nH][nH]c2=O)cc(Cl)c1O	?	1	?	35µM*	20%	-5%
Cc1c(C(=O)N2CCN(c3ccccc3F)CC2)sc2nc(-c3ccccc3)cn12	-16%	-32	2%	12%	2%	5%
CC(=O)Nc1ccc(Nc2nnc(-c3ccc(C)c(S(N)(=O)=O)c3)c3ccccc23)cc1	28%	?	6%	6%	11%	-11%
COC(=O)c1ccc(CCc2cc(O)c(Br)cc2O)cc1	-16%	17	nt	nt	11µM*	?
O=C1NCCN1CCN1CCC(c2cn(-c3ccc(F)cc3)c3ccc(Cl)cc23)CC1	nt	nt	nt	nt	nt	4%
COc1ccccc1-n1cc(-c2ccccc2)c2c(=S)nc[nH]c21	-2%	-69*	-1%	7%	1%	0%
O=C(Nc1ccc(F)cc1)N1CC(=O)N2[C@H](CO)[C@@H](c3ccc(Br)cc3)[C@H]2C1	nt	-1	nt	nt	nt	nt
Cc1ccc(NC(=O)C2CCC(CNS(=O)(=O)c3ccc4c(c3)CCCC(=O)N4)CC2)cc1F (stereo not given)	?	-4	nt	9%	nt	1%
Cc1ccc(/C=C2\SC(=S)N(CCCC(=O)NC3CCCC3)C2=O)cc1	16µM*	-61*	3%	5%	-8%	1%
OCCN(CCO)CC(O)COc1ccc(C23CC4CC(CC(C4)C2)C3)cc1 (stereo not given)	0%	-62*	-5%	-1%	-9%	-6%
C[C@@H]1CN(Cc2ccc3c(c2)CN(Cc2cccn2-c2ccc(Cl)cn2)CCO3)C[C@H](C)O1	1%	nt	nt	nt	nt	nt
Cc1ccc(C)n1C1C(=O)N(Cc2ccc(C(C)C)cc2)c2ccccc21 (stereo not given)	nt	18	nt	nt	nt	nt
O=C(Nc1ccccc1C(=O)N/N=C/c1ccncc1)c1ccccc1	-60%	14	-1%	2%	8.9µM*	?
CC(C)OC(=O)c1cc(NC(=S)Nc2ccc([N+](=O)[O-])cc2)cc(C(=O)OC(C)C)c1	?	-86*	-7%	2%	?	0%
Cc1cccc(NC(=O)Cn2c(=O)n(Cc3ccccc3)c(=O)c3sc4ccccc4c32)c1	0%	-6	nt	-4%	nt	-13%
Cc1nc(SCC(=O)NCc2ccccc2)c2c(=O)n(C)c(=O)n(C)c2n1	32µM*	-20	6%	3%	13%	5%
CCc1c(C)c(C#N)c2nc3ccccc3n2c1Cl	nt	nt	5%	11µM*	nt	nt
Cc1ccc(NC(=O)N2CCc3c([nH]c4ccccc34)C2c2ccccc2F)c(Cl)c1 (stereo not given)	-10%	-28	nt	0%	nt	-6%
Cc1cccc(C)c1NC(=O)C(CCc1ccccc1)N(C(=O)c1ccc(F)cc1)c1ccccc1F (stereo not given)	nt	-70*	nt	nt	nt	nt
O=C(NCc1ccccc1)O[C@H]1CC[C@@]23CCCN2C(=O)CCC[C@H]3[C@H]1Cc1ccccc1	nt	-11	nt	nt	nt	nt
O=C(NCCCNc1ccc([N+](=O)[O-])cc1)C(F)(F)F	-10%	32	0%	6%	-9%	-5%
CC(C)(C)N1C(=O)c2ccccc2NC(=O)N1Cc1ccccc1	-9%	-40	0%	5%	2%	-4%
O=C(C1=C[C@@H](c2ccc3c(c2)OCO3)C[C@@H](OCCCCO)O1)N1CCN(Cc2ccc3c(c2)OCO3)CC1	-19%	-23	4%	-34%	0%	-1%
SMILES	FMDV antiviral	HCMV antiviral	FBPA Giardia inh	Sm TGR block	RE007 growth inh	Tb PYK inh
CC1CCN(C(=O)COC(=O)CNC(=O)c2ccccc2F)CC1	-3%	-26	nt	2%	4%	-3%
CN1CCCN(C(=O)CSc2nc3cccnc3n2C)CC1	nt	8	nt	nt	nt	nt
Oc1ccc(NCc2ccccc2OCc2ccc(Cl)cc2)cc1	-10%	-72*	nt	45µM*	nt	4%
Cc1cc(=O)oc2c(C(=O)/C=C/c3ccccc3)c(O)ccc12	-23%	-30	4%	-22%	-2%	-2%
Oc1cc2c(cc1CN1CCc3ccccc3C1)OCO2	-19%	1	nt	2.5µM*	3%	-8%
C=C1C[C@@H]2[C@H]3CCC4=CC(=O)C=C[C@]4(C)[C@@]3(F)[C@@H](O)C[C@]2(C)[C@]1(O)C(=O)COC(C)=O	nt	nt	nt	nt	nt	2%
Cc1cc(C(N)=O)c2ccccc2n1	nt	-16	0%	-16%	5%	-12%
Cc1cc(=O)n2nc(N3CCC(C(=O)Nc4ccc(Br)cc4F)CC3)sc2n1	-5%	-11	nt	5%	nt	-4%
CN(C)CCCN(C(=O)c1ccc(S(=O)(=O)N2CCc3ccccc3C2)cc1)c1nc2ccc(F)cc2s1	-23%	14	-17%	-1%	5%	1%
O=C(Nc1ccc(N2CCCC2)c(Cl)c1)c1ccc([N+](=O)[O-])o1	12%	-89*	?	?	-6%	-3%
Cc1ccc(NC(=O)c2cc(-c3ccc(Br)s3)nc3ccccc23)cc1F	-7%	-16	nt	-1%	nt	-2%
COc1ccc(-c2nc(Cc3ccc(Cl)cc3)no2)cc1OC	-6%	-74*	2%	-6%	2%	-1%
O=C(O)c1nc2ccccc2nc1C(=O)O	24%	85	-17%	9%	-14%	-12%
COc1ccccc1C(=O)Nc1ccc2c(c1)CCCN2C(=O)c1ccccc1	-8%	?	-4%	-18%	?	?
CC(Nc1oc(-c2ccc(COc3ccccc3)o2)nc1C#N)c1ccccc1 (stereo not given)	-13%	-79*	nt	-12%	nt	-1%
O=C(CSc1nccn1Cc1ccc(F)cc1)NC1CCCC1	-22%	-65*!	-1%	-7%	-17%	0%
CCCCC[C@H](O)/C=C/C1=C(C/C=C\CCCC(=O)O)C(=O)CC1	nt	nt	4%	nt	nt	nt
O=C(CN1CCCCCC1)Nc1cc(C(F)(F)F)ccc1Cl	-18%	?	1%	-16%	-2%	6%
O=S(=O)(NCCc1csc2nc(-c3ccccc3)nn12)c1cccs1	2%	-37	nt	-24%	nt	7%
CCOC(=O)/C(C#N)=C1/C(=O)N(Cc2ccccc2)c2ccccc21	15%	-32	10µM*	0%	-9%	-1%
